High-throughput results deposited in PubChem by National Center for Advancing Translational Sciences (NCATS).
An excerpt weighted towards active compounds, which were near 3.7% of everything screened.
TbPYK inhibitor – qHTS of Trypanosoma Brucei Inhibitors. pyruvate kinase (Trypanosoma brucei), Q57TT1. TbPYK enzyme, Kinase-Glo Plus ATP luminescence, 45 min. Potency, µM (titrated, usually from 76.8 µM), inactives show at the highest dose activity, negative = inhibition, actives largely listed as inhibitors. actives 0.12% (n = 410,000). AID 624173, 2012; further: nearly all actives have a fitted effect of over 50% in size
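Glycolytic pyruvate kinase of T. brucei was incubated with substrate, test compound and 130 uM ADP for 45 minutes at room temperature. Luminescent Kinase-Glo Plus signal was measured after 10 minutes.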
Sm TGR block – qHTS Assay for the Inhibitors of Schistosoma Mansoni Peroxiredoxins; Schistosoma mansoni thioredoxin glutathione reductase (TGR), Q962Y6; purified TGR, DTNB reduction, TNB absorbance 405 nm; Potency, µM (top dose mostly 114 µM), for the others: at the highest dose activity change, negative = inhibition, actives largely listed as inhibitors; actives 3% (n = 360,000); further: nearly all actives have a fitted effect of over 60% in size
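TGR 20 nM + NADPH 100 uM (dispensed conc.), cpd preinc 15 min RT; start with NADPH (500 uM addition) then DTNB (15 mM addition). Kinetic TNB absorbance, 405 nm filter. Four-parameter Hill fit across titration.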
FMDV antiviral – High Throughput Screening for Foot and Mouth Disease Virus Antivirals. FMDV antiviral cell-based qHTS. Potency, µM (series often up to 57.9 µM), inactives show top-dose activity change, negative = inhibition, most hits filed as inhibitors. actives 1.2% (n = 410,000); calls by dose curve; tested in HEK293T cells; further: read-out not given here; nearly all actives have a fitted effect of over 45% in size
RE007 growth inh – qHTS Assay for Inhibitors of the HIV-1 protein Vpr; Potency, µM (highest dose often 92.2 µM), for inactives: at the highest dose activity change, negative = less growth, hits mostly inhibitors; actives 0.21% (n = 360,000); S. pombe RE007 Vpr strain, BacTiter-Glo ATP luminescence, 24 h; active means well fitted falling curve with a large enough effect; inconclusive means small, poorly fitted or top-dose-only effect; inactive means no such curve, though single readings can be large or run the other way; further: nearly all actives have a fitted effect of over 50% in size
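Fission yeast RE007 carrying one integrated HIV-1 vpr copy, seeded at OD 0.01 in PMG+AL medium with 23 nL pinned compound. Grown 24 h at 30 degrees; viability read by BacTiter-Glo luminescence after 5 min.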
* marks the source's active call; other numbers are inactive results. Unless noted, the call rests on the fitted dose curve; in most records, active means well fitted curve in the direction sought with a large enough effect; inconclusive means small, poorly fitted or top-dose-only effect, or another doubt; inactive means no such curve, though single readings can be large; an effect the other way counts as inactive or inconclusive. On the % scale 0 is the no-effect control and ±100 the full control effect; potency means the concentration at half of the fitted maximal effect.

Screening Cc1cccc(C)c1NC(=S)NCCc1ccc(O)c(O)c1 returned TbPYK inhibitor -3%, Sm TGR block 7.9µM*, FMDV antiviral 33% and RE007 growth inh -2%.
COc1ccc(CCNC(=S)NC(=O)c2ccccc2)cc1C was read as TbPYK inhibitor 0%, Sm TGR block 3.5µM*, FMDV antiviral -9% and RE007 growth inh -14%.
Cc1ccccc1C(=O)NC(C)c1nnc2n1CCN(Cc1ccc(F)cc1)CC2 (stereo not drawn) was read as FMDV antiviral -1%.
COC(=O)c1ccc(NC(=O)CCc2nnc3ccc(N4CCC5(CC4)OCCO5)nn23)cc1 was read as TbPYK inhibitor -1%, Sm TGR block -8%, FMDV antiviral 28µM* and RE007 growth inh 11%.
Screening COCCNP(=O)(c1ccccc1)c1nc2ccccc2s1 (stereo not drawn) returned Sm TGR block 10%.
Screening Cc1cc(/C=C2\NC(=O)NC2=O)c(C)n1-c1ccc(N2CCOCC2)cc1 returned TbPYK inhibitor -1%, Sm TGR block inconclusive, FMDV antiviral -9% and RE007 growth inh -27%.
For Cc1cccc2sc(NC(=O)CN(C)S(=O)(=O)c3cccs3)nc12 the results were TbPYK inhibitor -1%, Sm TGR block -11%, FMDV antiviral 40µM* and RE007 growth inh -21%.
Screening O=C(c1cc2nc(-c3ccco3)cc(C(F)(F)F)n2n1)N1CCN(c2ccc(F)cc2)CC1 returned TbPYK inhibitor -15%, Sm TGR block -24% and RE007 growth inh 6%.
`Cc1cccc(C)c1NC(=O)CN1CCN(C(=O)CNC(=O)c2ccc(-c3ccccc3)cc2)CC1` gave TbPYK inhibitor -1%, FMDV antiviral -24% and RE007 growth inh -12%.
Screening CCOc1ccc(CC(=O)C2C(=O)CCCC2=O)cc1OCC returned TbPYK inhibitor -18%, Sm TGR block 32µM*, FMDV antiviral -16% and RE007 growth inh 2%.
Screening COc1ccc(OC)c(N2Cc3cc(C)c(C)cc3C2)c1 returned TbPYK inhibitor -26%, Sm TGR block 45µM*, FMDV antiviral 0% and RE007 growth inh -1%.
`O=C(c1cccs1)N1CCN(C(=O)c2cccs2)C1=S` gave TbPYK inhibitor -2%, FMDV antiviral 35µM* and RE007 growth inh -22%.
Screening CN1C(=O)NC(c2ccccc2)C2=C1CN(CCc1ccccc1)C2=O (stereo not drawn) returned TbPYK inhibitor 5%, Sm TGR block inconclusive, FMDV antiviral 10% and RE007 growth inh -16%.
COc1ccc(NC(=O)CN2CCN(CC(=O)Nc3ccccc3Cl)CC2)cc1Cl was read as TbPYK inhibitor 0%, Sm TGR block 16%, FMDV antiviral 40µM* and RE007 growth inh -6%.
For CCc1nnc(NC(=O)c2nc(S(=O)(=O)Cc3ccc(C)cc3)ncc2Cl)s1 the results were TbPYK inhibitor -13%, Sm TGR block 32µM*, FMDV antiviral 28µM* and RE007 growth inh -17%.
For COc1cccc(-n2cc(C(=O)Oc3ccc(F)cc3)c3ccccc3c2=O)c1 the results were TbPYK inhibitor 1%, Sm TGR block 10% and FMDV antiviral -24%.
`CC(=O)n1cc([C@H]2C=C(C(=O)N3CCN(Cc4ccccc4)CC3)O[C@@H](OCc3ccc(CO)cc3)C2)c2ccccc21` gave TbPYK inhibitor -4%, Sm TGR block 18µM*, FMDV antiviral -8% and RE007 growth inh -2%.
For Clc1ccccc1-c1nccc(NCc2ccccc2)n1 the results were FMDV antiviral 10%.
Screening C=CCNc1nc(C2(C)CC3(CC(C)(C)OC3=O)C(=O)O2)cs1 (stereo not drawn) returned TbPYK inhibitor -10%, Sm TGR block 50µM*, FMDV antiviral -21% and RE007 growth inh -2%.
`CCOc1ccc(Sc2cc(C(=O)NCCc3ccc(OC)c(OC)c3)c3ccccc3n2)cc1` gave TbPYK inhibitor -1%, Sm TGR block 8% and FMDV antiviral 14µM*.
O=C(CCCc1ccccc1)Nc1cccc(C(=O)O)c1 was read as TbPYK inhibitor -2%, FMDV antiviral 14µM* and RE007 growth inh -1%.
Screening CN1CCN(C(c2ccccn2)c2cc(Cl)c3cccnc3c2O)CC1 (stereo not drawn) returned TbPYK inhibitor 7%, Sm TGR block 1.3µM*, FMDV antiviral -26% and RE007 growth inh inconclusive.
Screening O=C(c1ccc2c3c(cccc13)CC2)C1CCCN(Cc2ccncc2)C1 (stereo not drawn) returned TbPYK inhibitor -5%, Sm TGR block -19%, FMDV antiviral inconclusive and RE007 growth inh -6%.
`CCCCC1=CC2=CC(=O)C(C)(OC(=O)CCc3ccccc3)C(=O)C2=CO1` (stereo not drawn) gave TbPYK inhibitor -22%, Sm TGR block 45µM*, FMDV antiviral -16% and RE007 growth inh 6%.
`CCOC(=O)c1c(S(=O)(=O)NCCc2ccco2)c(C)n(C)c1C` gave TbPYK inhibitor -1%, Sm TGR block -16%, FMDV antiviral 69% and RE007 growth inh 3%.
For COc1ccc(-c2nnc(SCC(=O)NC3CCCC3)nc2-c2ccc(OC)c(OC)c2)cc1OC the results were TbPYK inhibitor -13%, Sm TGR block 7% and FMDV antiviral -3%.
For S=c1[nH]nc(-c2cc(-c3ccccc3)n[nH]2)n1/N=C/C=C/c1ccco1 the results were TbPYK inhibitor inconclusive, Sm TGR block 11µM*, FMDV antiviral 22% and RE007 growth inh 0%.
Screening Cc1ccc(NC(=O)c2noc(C(C)C)c2[N+](=O)[O-])cc1 returned TbPYK inhibitor 4%, Sm TGR block 40µM*, FMDV antiviral 34% and RE007 growth inh -4%.
`Cc1ccc(C)c(NC(=O)CN2CCN(C3CCCCC3)C(=O)C2=O)c1` gave TbPYK inhibitor -1%, Sm TGR block 2% and FMDV antiviral -21%.
`Cc1cc(=O)n(Cc2c(F)cccc2Cl)c2c1c(C)nn2C` gave TbPYK inhibitor -1%, Sm TGR block 13% and FMDV antiviral -11%.
Cc1cc(C)c(S(=O)(=O)Oc2ccccc2[N+](=O)[O-])c(C)c1 was read as TbPYK inhibitor -8%, FMDV antiviral -26% and RE007 growth inh 9%.
For CCC1CN(CCNC(=O)c2cn3cc(C)ccc3n2)Cc2cc(OC)ccc2O1 (stereo not drawn) the results were FMDV antiviral 2%.
Screening CCOc1ccc(CCNC(=O)c2cccc(S(=O)(=O)N3CCCCC3)c2)cc1OCC returned TbPYK inhibitor 7%, Sm TGR block -3%, FMDV antiviral 28µM* and RE007 growth inh -18%.
Cc1ccc(-n2ncc3c(N4CCN(CCO)CC4)ncnc32)cc1Cl was read as TbPYK inhibitor 1%, Sm TGR block 7.9µM* and FMDV antiviral -15%.
For Cc1c(C(=O)OCc2ccccc2)[nH]c2c1C(=O)CC(c1ccc(N(C)C)cc1)C2 (stereo not drawn) the results were TbPYK inhibitor 6%, Sm TGR block -3% and FMDV antiviral -1%.
`COc1ccc(C2NC(Cc3ccccc3)(C(=O)O)C3C(=O)N(c4ccccc4OC)C(=O)C23)cc1` (stereo not drawn) gave TbPYK inhibitor 2%, Sm TGR block 22µM*, FMDV antiviral 8% and RE007 growth inh 2%.
